Results filed as inconclusive are left out. Unmarked numbers belong to inactive results. Activity calls are given as the source filed them. Calls follow the shape of the dose curve; as a rule, active = well fitted inhibition curve with a large enough effect; inconclusive = small, poorly fitted or top-dose-only effect; inactive = flat fitted curve, though single readings scatter.
% is scaled to controls: 0 for no effect and ±100 for the full control effect; potency is read from the fitted curve at half-maximal effect.

Sequence of Luciferin 4-monooxygenase (Photinus pyralis) (P08659 whole entry, looked up): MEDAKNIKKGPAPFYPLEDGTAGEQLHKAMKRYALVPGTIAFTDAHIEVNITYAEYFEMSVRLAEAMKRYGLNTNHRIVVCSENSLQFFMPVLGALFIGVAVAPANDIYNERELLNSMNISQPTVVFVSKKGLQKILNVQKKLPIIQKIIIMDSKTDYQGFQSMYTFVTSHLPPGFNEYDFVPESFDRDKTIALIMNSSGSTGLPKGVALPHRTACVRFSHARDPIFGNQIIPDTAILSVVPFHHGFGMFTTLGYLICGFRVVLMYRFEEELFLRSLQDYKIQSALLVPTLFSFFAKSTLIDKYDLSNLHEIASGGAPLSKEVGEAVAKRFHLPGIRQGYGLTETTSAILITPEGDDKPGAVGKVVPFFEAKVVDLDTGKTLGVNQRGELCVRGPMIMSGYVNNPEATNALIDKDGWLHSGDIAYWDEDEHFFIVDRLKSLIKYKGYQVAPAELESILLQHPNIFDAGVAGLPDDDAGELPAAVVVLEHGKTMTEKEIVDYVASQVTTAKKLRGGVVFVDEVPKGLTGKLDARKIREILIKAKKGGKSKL

The target of the assay is Luciferin 4-monooxygenase (Photinus pyralis) (UniProt P08659). The assay is described as follows: qHTS Assay for Inhibitors of Firefly Luciferase from the GSK Published Protein Kinase Inhibitor Set. The following applies: purified firefly luciferase, luminescence inhibition; series mostly up to 57.5 µM; activity change, negative = inhibition: at the top concentration. The text has this:
FLuc (firefly luciferase) is the prototypical bioluminescent reporter gene from Photinus pyralis.[1] The enzyme catalyzes the oxidation luciferin via luciferin-AMP to produce light. FLuc is used in cell-based reporter gene-based assays for screening small molecule chemical libraries. However, small molecule luciferase inhibitors present in most large chemical libraries are often enriched in the output of high throughput screens using this reporter sometimes complicating interpretation and candidate selection.
RLuc is a bioluminescent reporter gene luciferase from Renilla reniformis, also known as the sea pansy. RLuc uses the luciferin substrate coelenterazine. RLuc is often used in combination with the nonhomologous luciferase FLuc (firefly luciferease) as a trasfection or pathway normalization control. Recently, non-homologous reporters have been described for high throughput screening 'coincidence' reporter gene strategies.
1. Fan F, Wood KV (2007) Bioluminescent assays for high-throughput screening. Assay Drug Dev Technol 5: 127-136.
2. Thorne N, Inglese J, Auld DS (2010) Illuminating insights into firefly luciferase and other bioluminescent reporters used in chemical biology. Chem Biol 17: 646-657.
3. […] Chem Biol 19: 1060-1072.
4. Michelini E, Cevenini L, Mezzanotte L, Coppa A, Roda A (2010) Cell-based assays: fuelling drug discovery. Anal Bioanal Chem 398: 227-238.
5. Cheng KC, Inglese J (2012) A coincidence reporter-gene system for high-throughput screening. Nat Methods 9: 937.
Biochemical firefly luciferase enzyme assay
NCGC Assay Protocol Summary:
Reagents: 50mM Tris acetate, pH 7.5; 10mM Mg acetate; 10uM D-luciferin (Sigma #L9504); 10uM ATP; 0.01% Tween-20; 0.05% BSA; 10nM P. pyralis luciferase (Sigma #L9506)
Control compounds used were two known firefly luciferase inhibitors (compounds (2) and (5) in Auld et al., 2010), and DMSO.
Three microliters containing firefly luciferase substrates in buffer (final concentrations: 50mM Tris acetate, pH 7.5, 10mM Mg acetate, 0.01% Tween-20, 0.05% BSA, 10uM D-luciferin, and 10uM ATP) are dispensed into each well of a Greiner white, solid-bottom 1536-well format plate using a flying reagent dispenser (FRD). These assay plates were then treated with 23nL of compound or DMSO using a Kalypsys pin tool, which allows for delivery of a 7-point interplate titration of each compound to the assay plates (quantitative HTS), with final compound concentrations ranging from approximately 60uM to 300pM. One microliter of firefly luciferase in 50mM Tris-acetate buffer was then delivered by FRD to each well for a final enzyme concentration of 10nM. Luciferase activity was then measured using an Envision plate reader (PerkinElmer), with an average incubation time of 5 min.
A general note: In qHTS, concentration-response curves come from the screen itself.
With `CC(=O)NCc1cccc(C#Cc2cncnc2Nc2ccc(OCc3cccc(F)c3)c(Cl)c2)c1`, the “activity change, negative = inhibition” value was -82.4%.

Regarding `Nc1nonc1-c1nc2cnccc2n1C1CCCCC1`, the “activity change, negative = inhibition” value was 21.4%.

`COc1ccc(-c2oc3ncnc(N)c3c2-c2ccc(NC(=O)Nc3cc(C(F)(F)F)ccc3F)cc2)cc1`: the “activity change, negative = inhibition” value was 0.585%.

For `NS(=O)(=O)c1ccc(N=Nc2c(O)[nH]c3ccc(-c4cnco4)cc23)cc1`, the “activity change, negative = inhibition” value was 1.94%.

Consider `Cc1cccc(Nc2ncc(-c3ccccc3)o2)c1`, for which the Potency is 580 nM (active).

Take `CC(C)COC(=O)c1ccc2[nH]c(O)c(C=Nc3ccc(S(N)(=O)=O)cc3)c2c1`: the “activity change, negative = inhibition” value was 4.05%.

As for `O=C(OC1CNC(C#Cc2cc3ncnc(Nc4ccc5c(ccn5Cc5cc(F)ccc5F)c4)c3s2)C1)N1CCOCC1` (stereo not given), the “activity change, negative = inhibition” value is -6.86%.

As for `CC(Oc1cc(-n2cnc3ccc(OCC(O)CO)cc32)sc1C(N)=O)c1ccccc1Cl` (stereo not given), the “activity change, negative = inhibition” value is 6.05%.

As to `C#Cc1cccc(Nc2ncnc3ccc(OCCCCNCCS(C)(=O)=O)cc23)c1`, the “activity change, negative = inhibition” value was 7.77%.

As for `FC(F)(F)c1cccc(Nc2nccc(-c3cnn4nc(-c5ccccc5)ccc34)n2)c1`, the “activity change, negative = inhibition” value is -11.3%.

Turning to `Cc1nn(C)c2cc(N(C)c3ccnc(Nc4cccc(S(N)(=O)=O)c4)n3)ccc12`, the “activity change, negative = inhibition” value is 0.13%.

In the case of `COc1ccc2nc3c4nc5ccc(OC)cc5c4c4c(=O)[nH]c(=O)c4c3c2c1`, the “activity change, negative = inhibition” value was -4.51%.

Regarding `O=C1Nc2ccc(I)cc2C1=Cc1cc(Br)c(O)c(Br)c1`, the “activity change, negative = inhibition” value is -3.81%.

As for `NC(=O)c1sc(-n2cnc3ccccc32)cc1OCc1ccccc1Br`, the “activity change, negative = inhibition” value is -3.22%.

For the molecule `Nc1nc(-c2ccc(F)cc2)c(-c2ccc3ncccc3n2)s1`, the “activity change, negative = inhibition” value was 10.4%.

In the case of `Clc1ccc(CNc2nccc(-c3cnn4ncccc34)n2)cc1`, the “activity change, negative = inhibition” value was 2.79%.

As to `COc1cc(N2CCN(C(C)C)CC2)ccc1Nc1nc(Nc2ccc(F)cc2C(=O)NCC(O)CO)c2cc[nH]c2n1` (stereo not given), the “activity change, negative = inhibition” value is 21.9%.

As to `NCc1ccc(-c2nc(-c3ccc(Cl)c(O)c3)c(-c3ccncc3)[nH]2)cc1`, the “activity change, negative = inhibition” value is -11.5%.

As for `COc1ccc2ncn(-c3cc(OC(C)c4ccccc4Cl)c(C(N)=O)s3)c2c1` (stereo not given), the “activity change, negative = inhibition” value was 2.04%.

Take `CCCN1CCCC(c2ccc(Nc3nc(Nc4cc(F)ccc4C(N)=O)c4cc[nH]c4n3)c(OC)c2)C1` (stereo not given): the “activity change, negative = inhibition” value was 27.6%.

Consider `CCOc1ccc2c(-c3ccnc(Nc4cccc(C(F)(F)F)c4)n3)cnn2n1`, for which the “activity change, negative = inhibition” value was 11.5%.

As to `CCn1c(-c2nonc2N)nc2cnc(Oc3cccc(NC(=O)c4ccc(N(C)C)cc4)c3)cc21`, the Potency is 1030 nM (active).

Take `CN(C)c1cc2c(Nc3ccc4c(cnn4Cc4ccccc4)c3)ncnc2cn1`: the “activity change, negative = inhibition” value is -7.49%.

In the case of `COc1cc2c(cc1Nc1nc(Nc3ccsc3C(N)=O)c3cc[nH]c3n1)N(C(=O)CN(C)C)CCC2`, the “activity change, negative = inhibition” value was 4.82%.

`Cc1cc(O)cc(C)c1C=Cc1cncc(C(=O)OC(C)(C)C)c1`: the “activity change, negative = inhibition” value is -0.255%.

Turning to `CC(C)=Cc1cccc2[nH]c(O)c(N=Nc3ccc(S(N)(=O)=O)cc3)c12`, the “activity change, negative = inhibition” value is 3.89%.

Regarding `Fc1ccc(Oc2nccc(-c3c(-c4ccc(F)cc4)ncn3C3CCNCC3)n2)cc1`, the “activity change, negative = inhibition” value is 5.77%.

With `CN1CCN(Cc2ccc(-c3cc4ncnc(Nc5ccc(OCc6cccc(F)c6)c(Cl)c5)c4s3)o2)CC1`, the “activity change, negative = inhibition” value is -3.12%.

Turning to `FC(F)(F)CNc1nccc(-c2cnn3ncccc23)n1`, the “activity change, negative = inhibition” value was -26.5%.

In the case of `CCN1CCC(CC(=O)Nc2n[nH]c3nc(-c4cccs4)c(Br)cc23)CC1`, the “activity change, negative = inhibition” value was 3%.

As for `COC(=O)Nc1nc2ccc(Sc3ccc(NC(=O)Nc4cc(C(F)(F)F)ccc4F)cc3)cc2[nH]1`, the “activity change, negative = inhibition” value was 15%.

For `CS(=O)(=O)CCNCc1ccc(-c2ccc3ncnc(Nc4ccc(OCc5cccc(C(F)(F)F)c5)cc4)c3c2)o1`, the “activity change, negative = inhibition” value is 0.519%.

As for `CCn1c(-c2nonc2N)nc2c(C#CC(C)(C)O)nc(CN3CCCC3)cc21`, the “activity change, negative = inhibition” value is 9.71%.

As to `Cn1cc(C=C2C(=O)Nc3cccnc32)c2ccccc21`, the Potency was 14600 nM (active).

Consider `c1ccc(-c2[nH]ncc2-c2ccnc(-c3ccc(OCCn4ccnc4)cc3)c2)nc1`, for which the “activity change, negative = inhibition” value is 0.937%.

As for `CCn1c(-c2nonc2N)nc2c(C#CC(C)(C)O)nc(OCCNC)cc21`, the “activity change, negative = inhibition” value is 2.21%.

Consider `COC(=O)Nc1nc2ccc(S(=O)(=O)c3ccc(NC(=O)Nc4cc(C(F)(F)F)ccc4F)cc3)cc2[nH]1`, for which the “activity change, negative = inhibition” value is 5.29%.

For the molecule `COc1ccc(C2=C(N3CCc4ccccc43)C(=O)NC2=O)cc1`, the “activity change, negative = inhibition” value was -13.5%.

For `CC(C)c1ccc(-c2cc(-c3cn[nH]c3-c3ccccn3)ccn2)cc1`, the “activity change, negative = inhibition” value was -93.4%.

Turning to `CCn1c(-c2nonc2N)nc2ccncc21`, the “activity change, negative = inhibition” value was 0.105%.
